Results filed as inconclusive are left out. Values without a mark were called inactive. Active and inactive are the calls of the source. The call rests on the fitted dose curve; in most records, active means well fitted cell-killing curve with a large enough effect in the repeat runs (not every such curve was filed as active); inconclusive means weak or mixed curves, or effect the other way; inactive means no such curve, though single readings can be large or run the other way.
On the % scale 0 is the no-effect control and ±100 the full control effect.

A short description of the experiment: qHTS assay to identify small molecule antagonists of the estrogen related receptor signaling pathway with the pleiotropic PPARgamma coactivator (PGC) from Tox21 10K library - cell viability counter screen (AID 1224840). Further: nearly all actives have a fitted effect of over 40% in size. To be noted: PGC/ERR reporter cells viability, CellTiter-Fluor, 17.5 h; series mostly up to 92.4 µM. An excerpt: National Center for Advancing Translational Sciences [NCATS]
NIH Chemical Genomics Center [NCGC]
U.S. Environmental Protection Agency [EPA]
National Institutes of Environmental Health Sciences [NIEHS]
National Toxicology Program [NTP]
U.S. Food and Drug Administration [FDA]
Estrogen related receptors (ERRs), the first orphan nuclear receptors discovered, play an important role in the control of cellular energy metabolism. ERRs are required for high-energy production in response to the environmental challenges. The pleiotropic PPARgamma coactivator (PGC) is a major partner of ERR and a key regulator in energy homeostasis. Together they have been implicated in the etiology of metabolic disorders such as Type 2 diabetes and metabolic syndrome. ERR-alpha was also identified as an adverse marker for breast cancer progression; ERR-alpha-positive tumors have a poor prognosis. To screen and to identify environmental compounds that perturb the ERR and PGC/ERR signaling pathways could provide valuable information for potential therapeutic or preventive measures in the treatment of metabolic disease. To differentiate true PGC/ERR antagonists or agonist from cytotoxic substances, the assay is multiplexed with cell viability assay.
Tox21 Assay Protocol Summary:
The PGC/ERR cells were dispensed at 2,000 cells/5 ul/well in 1536-well white plates using a Multidrop dispenser. After the assay plates were incubated at a 37 C/5% CO2 incubator for 6 hours, 23 nL of compounds dissolved in DMSO, positive and negative controls or DMSO only was transferred to the assay plate by a pin tool. The plates were incubated at 37 C for 17.5 hours. 1 ul/well of CellTiter-Fluor reagent was added into the assay plates using a Flying Reagent Dispenser. After 30-minute incubation at 37 C/5% CO2, the fluorescence intensity in the plates was measured using a ViewLux plate reader.
A general note: In qHTS, concentration-response curves come from the screen itself.
`COCCc1ccc(OCC2CO2)cc1` (stereo not given): the compound was classed as inactive.

With `CCCCCCCC/C=C\CCCCCCCC(=O)OCCCC`, the viability change, negative = cytotoxic was -2.58% [at 19 µM]. In the case of `C=COCCOCCOCCOC=C`, the compound was called inactive. Consider `CC(C)c1ccc2cc(C(C)C)ccc2c1`, for which the outcome was inactive. On to `COc1cc(NS(=O)(=O)c2ccc(N)cc2)nc(OC)n1`, for which the result was inactive. On to `Cc1ccc(C=O)cc1C`, for which the call was inactive. Same read-out and setting: the result for `CC(=O)/C=C/C1C(C)=CCC(C)C1(C)C` (stereo not given) reads “inactive”; that for `Cc1ccccc1N=O`, “inactive”; that for `NC(CO)C(=O)NNCc1ccc(O)c(O)c1O` (stereo not given), “inactive”.

For `CC/C=C\CC1=C(C)CCC1=O`, the call was inactive. Consider `Oc1cn2c(n1)Nc1ccc(Cl)c(Cl)c1C2`, for which the viability change, negative = cytotoxic was 5.01% [at 19 µM]. For `CC1=C(C(=O)O)N2C(=O)[C@@H](NC(=O)[C@H](N)c3ccc(O)cc3)[C@H]2SC1`, the outcome was inactive.

Consider `CCCOC(OCCC)OCCC`, for which the result was inactive.

Consider `CC1(C)S[C@@H]2[C@H](N=CN3CCCCCC3)C(=O)N2[C@H]1C(=O)O`, for which the call was inactive. Still for that read-out and setting: to `CC1(CO)CN(c2ccccc2)NC1=O` (stereo not given) belongs “inactive”; to `O=C1CC(c2ccc(Cl)cc2)CC(=O)N1`, “inactive”. `ClCCCl`: the result was inactive. With `O=C(CCNNC(=O)c1ccncc1)NCc1ccccc1`, the result was inactive.

Turning to `CCOC(=O)CC(=O)c1ccccc1`, the result was inactive. As to `COC(=O)[C@@H]1[C@H]2C[C@H]3c4[nH]c5ccccc5c4CCN3C[C@@H]2CC[C@@H]1O`, the compound was called inactive. For `NCCS`, the call was inactive. `CCCCCCCCCCl`: the compound was called inactive.

Turning to `C[C@H](N)[C@H](O)c1cccc(O)c1`, the call was inactive.

With `O=C1CCCC(=O)O1`, the compound was classed as inactive.

In the case of `C=C(C)C(=O)OCCNC(C)(C)C`, the compound was called inactive. Take `O=C(O)c1cc(Cl)cc([N+](=O)[O-])c1Cl`: the result was inactive. On the same count and under the same terms, to `CC(C)=O` belongs “inactive”; to `NCCN1CCOCC1`, “inactive”; to `O=C(CCN1CCN(CCO)CC1)N1c2ccccc2Sc2ccc(C(F)(F)F)cc21`, “inactive”. Still for that read-out and setting: to `Cc1cc(NC(=O)C2=C(O)c3ccccc3S(=O)(=O)N2C)no1` belongs “inactive”; to `COc1ccc(S(=O)(=O)N2c3ccc(Cl)cc3[C@@](O)(c3ccccc3Cl)[C@H]2C(=O)N2CCC[C@@H]2C(N)=O)cc1OC`, “inactive”; to `O=C1O[C@@H]2[C@@H](O)[C@H](O)O[C@@H]2[C@H]1O`, “inactive”. For the compound `O=C(NCC(O)CO)c1c(I)c(C(=O)NCC(O)CO)c(I)c(N(CCO)C(=O)CO)c1I` (stereo not given), the compound was classed as inactive. Consider `O=C(NCCc1c[nH]c2ccccc12)c1cccnc1`, for which the result was inactive. Turning to `CCOC(=O)c1ncn2c1CN(C)C(=O)c1cc(F)ccc1-2`, the outcome was inactive. As for `CC(C)NCC(O)COc1ccc(COCCOC(C)C)cc1` (stereo not given), the result was inactive. As for `O=C1c2ccccc2C(=O)N1CCl`, the compound was called inactive. For `C=C1CC/C=C(\C)CC[C@@H]2[C@@H]1CC2(C)C`, the compound was classed as inactive. Consider `O=S(O)(O)=S`, for which the viability change, negative = cytotoxic was 0.0211% [at 8.39 µM]. As for `COc1ccc2c(c1)C(=O)N(CCc1ccc(S(=O)(=O)NC(=O)NC3CCCCC3)cc1)C(=O)C2(C)C`, the compound was classed as inactive.

For the origin of these results see PubChem BioAssay (Tox21).
